Test results published in PubChem BioAssay AID1117319 (Southern Research Institute, 2015).
The whole screen tested about 260,000 compounds, of which about 1,500 (0.58%) were called active. Not shown: some 5% with an inconclusive outcome.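 Rule for the calls: active = inhibition above a set limit at one or more doses, reproduced on every date tested; inconclusive = results disagree between test dates, or hit never tested in dose response; inactive = the rest.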 The list is a sample of the results. Measured potencies and affinities stand elsewhere.

The molecules below were run against Virion infectivity factor (Human immunodeficiency virus type 1 group M subtype B (isolate BH10)) + Virion infectivity factor (Human immunodeficiency virus type 1 group M subtype B (isolate BRU/LAI)) + Virion infectivity factor (Human immunodeficiency virus type 1 group M subtype B (isolate PCV12)) + Virion infectivity factor (Human immunodeficiency virus type 1 group M subtype B (isolate HXB2)) + DNA dC->dU-editing enzyme APOBEC-3G (Homo sapiens) (UniProt P69720+P69721+P69722+P69723+Q9HC16) (assay: HIV-1 Vif–A3G interaction blockers – biochemical, TR-FRET, GST-Vif 1-94, biotin-A3G peptide, dose response retest, primary screen (AID 1117319;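 note: Vif residues 1-94 fused to GST binding biotinylated APOBEC3G peptide 110-148; 0% = full assay without inhibitor and 100% = GST in place of GST-Vif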)). Conditions: TR-FRET GST-Vif / biotin-A3G peptide binding; active compounds read high.

inhibition, inactive:
CCN(Cc1ccc(NC(C)=O)cc1)CC1CCCN(CCc2cccc(OC)c2)C1 (configuration not stated) 3.62%, O=C(Cn1nnc(-c2ccccc2Cl)n1)Nc1cccc(S(=O)(=O)N2CCCC2)c1 -4.6%, COC(=O)c1ccccc1NC(=O)Nc1ccc(Cl)cn1 -0.47%, O=C(NCc1ccccc1)c1ccc2nccnc2c1 -2.53%, CCc1nc2ccc(C(=O)NCc3ccccc3)cc2nc1CC 13.9%, CC(C(=O)N1CCN(c2ccc(Cl)cc2)CC1)c1ncc(C(F)(F)F)cc1Cl (configuration not stated) -3.01%, Cc1ccc(S(=O)(=O)NCc2nnc(SCC(=O)Nc3cccc(C)c3C)n2C)cc1 -1.43%, NS(=O)(=O)c1ccc(NC(=O)NC2CCCCC2)cc1 1.56%, CSc1oc(-c2ccco2)nc1S(=O)(=O)c1ccc(Br)cc1 6.37%, CSc1oc(-c2ccco2)nc1S(=O)(=O)c1ccc(F)cc1 9.31%, Cc1ccc2nc3sc(C(=O)Nc4ccc(N5CCOCC5)cc4)c(N)c3cc2c1 12.2%, NC(=O)c1ccc(OCC(F)(F)F)nc1 -12.4%, O=C(NC(=S)N1CCN(c2ccc([N+](=O)[O-])cc2)CC1)c1ccccc1Cl 0.79%, C[C@@H]1CCCCO[C@H](CN(C)C(=O)Nc2cccc3ccccc23)[C@@H](C)CN([C@H](C)CO)C(=O)c2cc(N(C)C)ccc2O1 4.84%, CC(=O)N=Cc1c(C)c(C#N)c(=O)n(C)c1O 6.56%, Cc1c(/C=N/Nc2ccc(F)cc2)c(O)n(C)c(=O)c1C#N 12.3%, O=C(C1CCN(S(=O)(=O)c2ccc3c(c2)OCCO3)CC1)N1CCc2ccccc21 24.2%, Oc1ccc(Cl)cc1N=Nc1ccccc1 0.9%, CNS(=O)(=O)c1cc(O)c2c(S(=O)(=O)NC)cccc2c1 1.99%, COc1ccccc1C(=O)NCCC(=O)Nc1ccc(S(=O)(=O)N2CC(C)CC(C)C2)cc1 (configuration not stated) -5.91%, CC(C)OC(=O)CSc1nnc(Cc2ccccc2)n1C 1.42%, O=[N+]([O-])c1ccc(Cl)c2c1C1C=CCC1C(c1ccccn1)N2 (configuration not stated) -2.51%, Cc1ccc([N+](=O)[O-])cc1S(=O)(=O)Nc1ccccn1 11.9%, O=C(O)c1ccc2c(c1)C1C=CCC1C(c1cc3c(cc1Br)OCO3)N2 (configuration not stated) -3.12%, Cc1cc([N+](=O)[O-])cc2ncccc12 22.2%, O=C(O)c1cc(-c2ccccn2)n[nH]1 -8.59%, COc1ccc(OC)c(C2Nc3c(Cl)ccc(C(=O)O)c3C3C=CCC32)c1 (configuration not stated) -11.5%, CN(C)C(=O)c1ccc2c(c1)C1C3CCC(C3)C1C(c1ccccc1)N2 (configuration not stated) -2.04%, CC1(C)CC(=O)C2=C(C1)Nc1cc(C(=O)c3ccccc3)ccc1NC2c1ccccn1 (configuration not stated) 1.75%, Cc1c(CNCCc2ccccc2Cl)c(C(=O)O)c(C)n1-c1ccccc1 -7.23%, Cc1ccc(C(=O)NC(=S)Nc2cccc(-c3nc4ccccc4s3)c2)cc1 9.8%, CSCCC(NS(=O)(=O)c1ccccc1F)C(=O)NCC(C)(C)N1CCOCC1 (configuration not stated) 1.29%, O=C(OCc1nc2ccsc2c(=O)[nH]1)c1ccc(Cl)s1 11.9%, CCCCN(C(=O)C(C)(C)Oc1ccc(Cl)cc1)c1c(N)n(CCC)c(=O)[nH]c1=O -3.39%, CC(C)CN(CC(C)C)C(=O)Nc1cccc([N+](=O)[O-])c1 0.14%, CCC(C)NC(=O)CSc1nnc(-c2cc(OC)c(OC)c(OC)c2)c(-c2cc(OC)c(OC)c(OC)c2)n1 (configuration not stated) 2.7%, NC(=O)NC(=O)CN1C(=O)NC2(CCOc3ccccc32)C1=O (configuration not stated) 5.28%, N=C1C(c2ccccc2)=C(O)CN1c1cccc(O)c1 10.9%, COC(=O)c1ccc(C2Nc3ccc(/C(C)=N/NC(=O)C(OC)c4ccccc4)cc3C3C=CCC32)cc1 (configuration not stated) 11.3%, Cc1ccc2c(c1)[C@H]1OCC[C@H]1[C@@H](c1ccncc1)N2 27.8%, CC1Cc2cc(C(=O)O)ccc2O1 (configuration not stated) -3.49%, O=C1CSc2ccc(C(=O)O)cc2N1 10.3%, CCc1ccc2oc(=O)cc(CN3CCN(CCO)CC3)c2c1 4.78%, CC/C(=N\Nc1ccc([N+](=O)[O-])cc1[N+](=O)[O-])c1ccc(O)cc1 -6.92%, COc1cccc(-c2nnc3sc(-c4ccccn4)nn23)c1 -11.4%, COc1ccc(-c2nn3c(-c4ccccn4)nnc3s2)cc1OC 12.7%, COC(=O)c1cc(C)ccc1/C=C1/Cc2c(C)cc(C)cc2C1=O -4.06%, CC1CC1C(=O)OCC(=O)Nc1ncc(Cl)cc1Cl (configuration not stated) 6.04%, CCc1cc(=O)n2[nH]c(C)c(-c3ccc(OC)cc3)c2n1 -3.08%, CCCc1cc(=O)n2[nH]c(C)c(-c3ccccc3OC)c2n1 -0.45%, COc1ccc(S(=O)(=O)N2CCC(C(=O)NCCC(=O)NCc3cccnc3)CC2)cc1 -0.14%, Cc1noc(C)c1CCC(=O)Nc1cc(C(=O)O)ccc1Cl 4.29%, Cc1ccc(NC(=O)CN2C(=O)N/C(=C/c3ccc4c(c3)OCCO4)C2=O)cc1 -0.54%, Cc1ccc(NC(=O)CN2C(=O)N/C(=C/c3ccc(C)o3)C2=O)cc1 30.9%, N=C1/C(=C\c2ccc(OC(=O)c3ccco3)cc2)C(=O)N=C2SC=NN12 2.2%, CCC1=NN2C(=N)/C(=C/c3c(C)nn(-c4ccccc4)c3Cl)C(=O)N=C2S1 6.74%, CCCC1=NN2C(=N)/C(=C\c3cc(C)n(-c4cccc(C)c4)c3C)C(=O)N=C2S1 -10.2%, N=C1/C(=C\c2ccc(SCc3ccccc3)o2)C(=O)N=C2SC(CC(=O)N3CCOCC3)=NN12 18.9%, N=C1/C(=C\c2ccc(SCc3ccccc3)o2)C(=O)N=C2SC=NN12 1.67%, CC1=NN2C(=N)/C(=C\c3ccc(SCc4ccccc4)o3)C(=O)N=C2S1 26.3%, CCC1=NN2C(=N)/C(=C\c3cccn3-c3ccc(C)c(C)c3)C(=O)N=C2S1 2.9%, CCC1=NN2C(=N)/C(=C\c3cccn3-c3ccc(Cl)cc3)C(=O)N=C2S1 0.75%
